Bioassay records (PubChem BioAssay)
CYP2C19 inh: human CYP2C19 inhibition. CYP2C19 Supersomes, luciferin-H EGE luminescence, 30 min. hit rate 21% among 96,000. P33261. inhibition, % at 5 µM. AID 778;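 active means CYP2C19 inhibition above a set limit at 5 µM in the primary screen, cut at about 50% in these data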
CYP2C9 activ: increases human cytochrome P450 2C9 activity | P11712 | recombinant CYP2C9, luciferin-H conversion, luminescence; stronger effect = higher value; factor 1 = untreated enzyme, 0 = blocked | activation factor at 5 µM | hit rate 1.4% among 96,000;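 active means activation factor of 2 or more for CYP2C9 at a 5 µM dose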
Target sequence (P11712 whole entry, looked up): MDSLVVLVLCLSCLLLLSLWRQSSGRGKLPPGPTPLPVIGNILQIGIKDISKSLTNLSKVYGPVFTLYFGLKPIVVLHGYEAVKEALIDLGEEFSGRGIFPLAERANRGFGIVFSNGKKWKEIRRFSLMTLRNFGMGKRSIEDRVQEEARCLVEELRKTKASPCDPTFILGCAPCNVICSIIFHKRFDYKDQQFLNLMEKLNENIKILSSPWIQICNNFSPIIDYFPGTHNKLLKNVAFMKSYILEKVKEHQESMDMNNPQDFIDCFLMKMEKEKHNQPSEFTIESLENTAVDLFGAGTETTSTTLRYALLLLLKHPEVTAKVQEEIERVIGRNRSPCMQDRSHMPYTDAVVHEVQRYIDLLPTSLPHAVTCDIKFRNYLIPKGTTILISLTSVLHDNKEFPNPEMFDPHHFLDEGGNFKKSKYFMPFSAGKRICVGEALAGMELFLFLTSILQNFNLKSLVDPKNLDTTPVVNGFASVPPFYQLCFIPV
PTK2B oligo ant: blocks oligomerization of human Pyk2 in cells. Q293 cells, Pyk2 FERM NanoBiT luminescence; stronger effect = lower value. Q14289. z-score (the deposit names both 25 µM and 10 µM). hit rate 0.83% among 99,000. AID 1347419;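 active means Z-score of -3 or lower, scaled per plate to the spread of control and sample wells; inactive means z-score above -3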;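 further: negative z-score means lost luminescence so less FERM oligomerization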
CYP2C19 act: activators of human cytochrome P450 2C19. P33261. recombinant CYP2C19, luciferin-H EGE luminescence; stronger effect = higher value; 0 = fully inhibited enzyme, 1 = untreated enzyme. activation factor at 5 µM. 96,000 tested, under 10 active. AID 1025;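 active means activation factor of at least 2 at 5 µM in the primary screen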
CYP2C9 inhib: blocks human cytochrome P450 2C9; P11712; CYP2C9 Supersomes, luciferin-H conversion, luminescence; inhibition, % at 5 µM; hit rate 20% among 96,000; AID 777;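 active means blocking of liver enzyme CYP2C9 beyond about 50% at 5 µM, limit read from the data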
Large screens that a line does not name were inactive. Compounds with a hit are over-represented: about 28% of the library has one in this group of screens.

Cc1c(NC(=O)CC(=O)Nc2c(C)n(C)n(-c3ccccc3)c2=O)c(=O)n(-c2ccccc2)n1C	none
CCCOc1ccc(N2C(=O)CC(SC(=NCC)Nc3cccc(F)c3)C2=O)cc1 (stereo not drawn)	none (no result: CYP2C19 inh, CYP2C9 activ, CYP2C19 act, CYP2C9 inhib)
c1nnn(C23CC4CC(CC(C4)C2)C3)n1	none
O=C1CN=C(Nc2ccccc2Cl)N1Cc1ccc2c(c1)OCO2	none (no result: CYP2C19 inh, CYP2C9 activ, CYP2C19 act, CYP2C9 inhib)
COc1ccc(OC)c(S(=O)(=O)N2CCN(c3ccccn3)CC2)c1	CYP2C19 inh 82.7, CYP2C9 inhib 76.8
Cc1cc(C)c(C#N)c(Sc2nnnn2-c2ccccc2)n1	CYP2C19 inh 57 (no result: PTK2B oligo ant)
Cc1cc(C)n2nc(SCC(=O)c3cc(C)n(-c4cc(C)on4)c3C)nc2n1	none
CCOc1ccc(-n2nc3ccc(NC(=O)c4ccc5c(c4)OCCO5)cc3n2)cc1	none (no result: CYP2C19 inh, CYP2C9 activ, CYP2C19 act, CYP2C9 inhib)
CC(=O)Nc1ccccc1OCC(=O)c1cc(C)n(Cc2cccs2)c1C	CYP2C19 inh 80
CCn1c(SCC(=O)Nc2ccc3c(c2)c2ccccc2n3CC)nnc1-c1ccco1	CYP2C19 inh 85.0
O=C(Nc1cccnc1)c1cccc(S(=O)(=O)N2CCOCC2)c1	none
Cc1ccccc1S(=O)(=O)Cc1ccc(C(=O)NCCCOC(C)C)o1	none
CCOC(=O)C1CCCN(S(=O)(=O)c2ccc(Br)s2)C1 (stereo not drawn)	CYP2C19 inh 82.6
COc1cccc(-c2nnc3sc(-c4ccc(Cl)cc4)nn23)c1	CYP2C9 inhib 65.6 (no result: PTK2B oligo ant)
O=S(=O)(/C=C/c1ccccc1)N1CCN(c2cccc(Cl)c2)CC1	CYP2C19 inh 93, CYP2C9 inhib 76
CCOC(=O)Cn1c(-c2nonc2NC(=O)c2ccccc2F)nc2ccccc21	CYP2C9 inhib 92
COc1ccc(S(=O)(=O)NCCC(=O)NCc2ccc(F)cc2)cc1	CYP2C9 activ 2.8
COc1ccc(NC(=O)C2CCCN2C(=O)NCc2ccccc2)cc1OC (stereo not drawn)	none (no result: CYP2C19 inh, CYP2C9 activ, CYP2C19 act, CYP2C9 inhib)
O=C1c2ccccc2C(=O)N1CCc1csc(-c2cccc(Cl)c2)n1	CYP2C19 inh 99
O=C(N1CCOCC1)N1CCN(c2ccccc2)CC1	none
Cc1cc(C)cc(-n2c3nc4ccccc4nc3c3c(=O)n(Cc4ccco4)cnc32)c1	none
COc1nc(-c2ccccc2)cc(-c2ccc(OC)c(OC)c2)n1	CYP2C19 inh 75.8, CYP2C9 inhib 79.8
COc1cccc(C2C(C#N)=C(N)OC3=C2C(=O)CC(c2ccco2)C3)c1OCc1ccc(F)cc1 (stereo not drawn)	CYP2C19 inh 80, CYP2C9 inhib 89
CCn1c(-c2ccccc2Cl)nn(CC(=O)Nc2cc(Cl)ccc2Cl)c1=S	CYP2C19 inh 88.6
CCn1c(NCc2c[nH]c3ccccc23)nc2ccccc21	none (no result: CYP2C19 inh, CYP2C9 activ, CYP2C19 act, CYP2C9 inhib)
COc1ccc(-c2noc(-c3ccco3)n2)cc1OC	none
COc1ccc(NC(=O)Cn2nnc(C(=O)NCc3ccco3)c2N)c(OC)c1	none
CC(=O)NC(=O)NC1CSCC1OC(C)=O (stereo not drawn)	none
Cc1nn(-c2ccccc2)c(C)c1C(=O)OCC(=O)NC(=O)NC1CCCC1	PTK2B oligo ant -3.4
O=C(Nc1nc(-c2ccccc2)cs1)C1CCCCN1S(=O)(=O)c1ccc(Cl)cc1 (stereo not drawn)	CYP2C9 inhib 95
O=S(=O)(c1ccc(Cl)cc1)c1snnc1-c1ccccc1	CYP2C19 inh 89.5
O=C(Cc1cccs1)Nc1nc(-c2ccc(F)cc2F)cs1	CYP2C9 inhib 56.2
OC(c1cccs1)c1nccc2ccccc12 (stereo not drawn)	none
c1ccc(-c2cc(CSc3nc4ccccc4[nH]3)on2)cc1	CYP2C9 inhib 62
CC1CCCC(C)N1C(=O)c1cc(F)c(F)cc1Cl (stereo not drawn)	CYP2C19 inh 59
Cc1ccc(-n2nnnc2SCc2ccccn2)cc1C	CYP2C19 inh 57.1
CC(C)(C)NC(=O)Cn1c(-c2nonc2N)nc2ccccc21	CYP2C19 inh 62, CYP2C9 inhib 76
COCCn1c(C)cc(C(=O)CSc2nncn2-c2ccccc2)c1C	CYP2C19 inh 57
O=C(c1cccc2ccccc12)N1CCC(N2CCN(c3ccccc3)CC2)CC1	none
COc1cc(S(=O)(=O)N2CCN(c3ccccc3)CC2)ccc1Cl	none
Cc1cc(C)c2c3c(sc2n1)C(c1cccc(F)c1)C(C#N)=C(N)O3 (stereo not drawn)	none
CCn1c(COc2ccc(Cl)cc2)nnc1SCc1nc2ccccc2[nH]1	none
COC(=O)CS(=O)(=O)c1ccc2c(c1)CC(=O)N2	none
O=C1CSC(c2cn(-c3ccccc3)nc2-c2cc3ccccc3o2)N1Cc1ccccc1 (stereo not drawn)	CYP2C19 inh 54, CYP2C9 inhib 89
CC(C(=O)NCCCN1CCOCC1)n1cccc1C(=O)c1ccccc1 (stereo not drawn)	none (no result: CYP2C19 inh, CYP2C9 activ, CYP2C19 act, CYP2C9 inhib)
CCn1cc(C2=NOC(C(=O)Nc3cc(C)nn3-c3ccccc3)C2)c(C)n1 (stereo not drawn)	none
Cc1ccc2cccc(Oc3nnnn3-c3ccccc3)c2n1	CYP2C19 inh 95
Cc1sc2nc(CN(C(=O)c3cccs3)C3CCCC3)[nH]c(=O)c2c1C	CYP2C9 inhib 74
Cc1ccc(CNC(=O)C2CC(=O)N(c3ccc(OCC(=O)N4CCCC4)cc3)C2)cc1 (stereo not drawn)	none (no result: CYP2C19 inh, CYP2C9 activ, CYP2C19 act, CYP2C9 inhib)
C=CCNC(=O)c1ccc(CNS(=O)(=O)c2ccc(NC(C)=O)cc2)cc1	CYP2C9 inhib 57
COc1ccccc1C1C(C#N)=C(N)N(c2cccnc2)C2=C1C(=O)CC(C)(C)C2 (stereo not drawn)	none (no result: CYP2C19 inh, CYP2C9 activ, CYP2C19 act, CYP2C9 inhib)
COc1ccc(OC(=O)c2cccc([N+](=O)[O-])c2)c(C(=O)/C=C/c2cccs2)c1	CYP2C19 inh 62, CYP2C9 inhib 75
CCCCC(CC)C(=O)NCc1ccccc1OC (stereo not drawn)	CYP2C19 inh 53.4
COc1ccc2c(c1)c(=O)oc1cc(OCC(=O)N3CCCC(C)C3)ccc12 (stereo not drawn)	CYP2C19 inh 99.0
C=CCNC(=O)COc1ccc(Br)cc1Cl	CYP2C19 inh 92.6
CC(=O)c1c(C)[nH]c(C(=O)Nc2ccc(C)c(C)c2)c1C	CYP2C9 inhib 65
CCOC(=O)c1c(-c2ccccc2)nc2c(C)cccn12	none
CCn1c2ccccc2c2cc(C3C(C#N)=C(C)NC(C)=C3C#N)ccc21	CYP2C19 inh 100, CYP2C9 inhib 95
COc1cccc(/C=N/NC(=O)c2ccccc2N(Cc2ccccc2)S(=O)(=O)c2ccccc2)c1OC	CYP2C9 inhib 79.7
NC(=O)C1CCN(C(=O)C2c3ccccc3C(=O)N3CCc4ccccc4C23)CC1 (stereo not drawn)	none
COc1ccc(C(=O)Nc2ccccc2N2CCOCC2)cc1Br	none (no result: CYP2C19 inh, CYP2C9 activ, CYP2C19 act, CYP2C9 inhib)
O=C(/C=C/c1ccc(Cl)cc1Cl)NCCN1CCOCC1	none
COc1ccc(NC(=O)c2ccc(CNc3c(NC4CCCCC4)c(=O)c3=O)cc2)c(OC)c1	CYP2C9 inhib 70.3 (no result: PTK2B oligo ant)
CC1CCCCC1NC(=O)COC(=O)c1ccc(S(=O)(=O)N2CCOCC2)cc1 (stereo not drawn)	none
OC1CCCN(Cc2ccc3ccc4cccc5ccc2c3c45)C1 (stereo not drawn)	none
O=C(Cn1cnc2c(nnn2Cc2ccccc2F)c1=O)NCc1ccco1	none
CCn1c2ccccc2c2cc(N)ccc21	CYP2C19 inh 93
Cc1csc(NC(=O)CSc2nnc(Cn3c(=O)sc4ccccc43)n2-c2ccccc2)n1	CYP2C9 inhib 60.7 (no result: PTK2B oligo ant)
CC1CCCCN1C(=O)c1cc2nc(-c3ccccc3)cc(-c3ccccc3)n2n1 (stereo not drawn)	none (no result: CYP2C19 inh, CYP2C9 activ, CYP2C19 act, CYP2C9 inhib)
Cc1ccc(-n2c(C)nc3c(cnn3-c3ccc(C)c(C)c3)c2=O)cc1C	none (no result: PTK2B oligo ant)
COc1cccc(CN(C(=O)Cc2c[nH]c3ccccc23)C(C(=O)NC2CCCCC2)c2cccs2)c1 (stereo not drawn)	CYP2C19 inh 94, CYP2C9 inhib 98
